# Experiment: binding inhibition across receptor and channel panel – biochemical, Eurofins PanLabs, competition binding, selectivity assay for M5 PAM project, profiling panel (AID 651832)
# Details: at 10 µM, stronger effect = higher value; for inhibition: Eurofins PanLabs radioligand binding panel
structure (smiles),measurement,setting,value
O=C1C(=O)N(CCOc2ccccc2)c2ccc(OC(F)(F)F)cc21,inhibition,measured here: adenosine A3 binding,57%
same,inhibition,measured here: adrenergic alpha1A binding,71%
same,inhibition,measured here: adrenergic alpha1B binding,66%
same,inhibition,measured here: cannabinoid CB1 binding,72%
same,inhibition,measured here: dopamine D1 binding,73%
same,inhibition,measured here: dopamine D3 binding,59%
same,inhibition,measured here: glucocorticoid receptor binding,88%
same,inhibition,measured here: hERG binding,21%
same,inhibition,measured here: histamine H2 binding,95%
same,inhibition,measured here: mu opioid binding,78%
same,inhibition,measured here: muscarinic M2 binding,-2%
same,inhibition,measured here: norepinephrine transporter binding,77%
same,"inhibition of radioligand binding, muscarinic M1",,22%
